# From PubChem BioAssay (NCATS)
# Inconclusive results are not listed. A number with no mark means an inactive call. Calls follow the shape of the dose curve; as a rule, active = well fitted inhibition curve with a large enough effect; inconclusive = small, poorly fitted or top-dose-only effect; inactive = no such curve, though single readings can be large or run the other way.
# Assay: NS1 protein of Zika virus - qHTS assay to identify small molecule inhibitors in human HEK 293 cells (AID 1347053);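 also: plate controls were infected untreated cells for no effect and uninfected cells for full effect; nearly all actives have a fitted effect of over 55% in size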
# Conditions: HEK293 ZIKV MR766 infection, NS1 TR-FRET, 24 h; series mostly up to 46.1 µM; activity change, negative = inhibition: at the top concentration
# Text: National Center for Advancing Translational Sciences [NCATS]
# Johns Hopkins University School of Medicine
# The non-structural 1 (NS1) protein of zika virus is known to associate with the viral replication complex. This cell-based TR-FRET ZIKV NS-1 assay measures the increased NS-1 protein in human HEK 293 cells after a 24-hour Zika virus infection by a TR-FRET assay readout. A decrease in the Time-resolved fluorescence energy transfer (TR-FRET) signal in this assay by small molecule treatment indicates an inhibitory effect of the small molecule on the expression of Zika virus NS1 correlating with Zika virus replication.
# HEK 293 cells were cultured in EMEM (ATCC, Cat. # 30-2003) medium with 10% fetal bovine serum (GE healthcare Life Sciences, Cat. # SH30071.03), and 1% Pen/Strep (Gibco, Cat. # 15140-122). Cells were seeded in the assay plate and incubated at 37 C with 5% CO2 for 20 hours. Compounds were added to cells and incubated for one hour before addition of ZIKV MR766 strain solution to cells (MOI = 0.5). After an incubation at 37 C for 24 hours, the reagent mixture of TR-FRET ZIKV NS1 assay using two anti-ZIKV NS1 antibodies was added to assay plates. The TR-FRET signals in assay plates were measured using an Envision plate reader (PerkinElmer). Data were normalized by using the cell-containing wells without ZIKV as a negative control (0% NS-1) and wells containing ZIKV infected cells as a positive control (100% NS-1 level).
row,SMILES,"activity change, negative = inhibition"
1,CNc1c2c(nn1C)CCCC2,4.63%
2,O=c1[nH]c(=O)n([C@H]2C[C@H](O)[C@@H](CO)O2)cc1I,-7.6%
3,COc1nccnc1NS(=O)(=O)c1ccc(N)cc1,3.18%
4,O=C(O)c1ccccc1OP(=O)(O)O,-0.407%
5,O=C(O)CCCc1ccccc1,6.33%
6,Nc1ccncc1N,-0.678%
7,Cc1ncc(CO)c(CN)c1O,-15%
8,COC(=O)N/N=C/c1c[n+]([O-])c2ccccc2[n+]1[O-],9.03%
9,CCCCCC(C)N (stereo not given),1.3%
10,C=CCOc1ccccc1OCC(O)CNC(C)C (stereo not given),-3.61%
11,CCOc1ccccc1O[C@H](c1ccccc1)[C@H]1CNCCO1,-16.3%
12,COc1ccccc1Oc1c(NS(=O)(=O)c2ccc(C(C)(C)C)cc2)nc(-c2ncccn2)nc1OCCO,-6.82%
13,CCOC(=O)OC(C)OC(=O)[C@@H]1N2C(=O)[C@@H](NC(=O)[C@H](N)c3ccccc3)[C@H]2SC1(C)C (stereo not given in full),7.34%
14,CC(=O)Nc1ccc(OCCOCCOc2ccc(NC(C)=O)cc2)cc1,11.2%
15,CCN[C@H]1CN(CCCOC)S(=O)(=O)c2sc(S(N)(=O)=O)cc21,-5.87%
16,O=C(O)c1ccccc1C(=O)Nc1ccc(S(=O)(=O)Nc2nccs2)cc1,-11.2%
17,O=C(O)c1cc(=O)c2ccccc2o1,0%
18,O=C1c2cccc(O)c2C(=O)c2c(O)cccc21,3.11%
19,CC(=O)OCC(COC(C)=O)OC(C)=O,2.62%
20,C[C@H]1COc2c(C3(N)CC3)c(F)cc3c(=O)c(C(=O)O)cn1c23,-4.62%

row,SMILES,"activity change, negative = inhibition"
1,O[C@@H]1CO[C@H]2[C@@H]1OC[C@@H]2O,-6.88%
2,OC[C@@H](O)[C@@H](O)[C@H](O)[C@H](O)CO,-15.8%
3,COc1ccc(C(=O)N2CCN(CC(=O)N3CCOCC3)CC2)cc1,-4.79%
4,CCCNC(C)(C)COC(=O)c1ccccc1,-18.2%
5,CC(=O)Nc1cccc(O)c1,-9.01%
6,Cc1ccc(S(=O)(=O)NC(=O)NC2CCCCC2)cc1,-16%
7,CC1(C)S[C@@H]2[C@H](NC(=O)C(C(=O)O)c3ccccc3)C(=O)N2[C@H]1C(=O)O (stereo not given in full),-2.97%
8,Cc1c(NC(C)C)c(=O)n(-c2ccccc2)n1C,4.85%
9,Cc1cc(NC(=O)C2=C(O)c3ccccc3S(=O)(=O)N2C)no1,-12%
10,CCCCC1(COC(=O)CCC(=O)O)C(=O)N(c2ccccc2)N(c2ccccc2)C1=O,8.93%
11,CC(=O)Oc1cccc(C)c1,1.09%
12,O=C(O)c1ccc(OCCCOc2ccc(C(=O)O)cc2)cc1,-0.805%
13,O=C(/C=C/c1ccccc1)OCc1ccccc1,0.759%
14,CC(=O)Nc1ccc(C(=O)O)cc1,-19.6%
15,CNCc1ccccc1,0.204%
16,O=C(O)C(S)C(S)C(=O)O (stereo not given),-1.36%
17,CCN(CC)CC1CCCCN1CC(=O)N1c2ccccc2C(=O)Nc2cccnc21 (stereo not given),2.69%
18,O=c1[nH]cnc2nc[nH]c12,-6.46%
19,Cc1c(NC(=O)c2cccnc2)c(=O)n(-c2ccccc2)n1C,2.03%
20,CC(=O)Oc1cccc(O)c1,1.26%
